# Measured values taken from the supplement of paper PMC8728848.
# About 410 targets per protein were measured; listed, in parts, are those with the strongest signals and a random draw of the rest.
# B1: Actd5 (Actinidia), P84527 (protein)
# chain: ISSCNGPCRDLNDCDGQLICIKGKCNDDPQVGTHICRGTTHSHQPGGCKPSGTLTCRGKSYPTYDCSPPVTSSTPAKLTNNDFSEGGDDGGPSECDESYHNNNERIVALSTGWYNGGSRCGKMIRITASNGKSVSAKVVDECDSRHGCDKEHAGQPPCRNNIVDGSNAVWSALGLDKNVGVVDITWSMA
# Experiments:
# Experiment in all cases: glycan array binding signal (z-score within array); higher = stronger binding
# Conditions in all cases: glycan notation: IUPAC condensed, linker removed
# [1] = biological target: GlcA3S(b1-3)Gal(b1-4)GlcNAc(b1-2)Man
# Summary of the method: (§1)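 Columns mapping to the same glycan were averaged after glycan names were converted to IUPAC-condensed notation. The data come from 3228 arrays in the Consortium for Functional Glycomics database, limited to those with an available protein sequence. Binding is reported as a within-array Z-score averaged across arrays of one protein sequence and across linkers.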
# [2] = biological target: GlcA3S(b1-3)Gal(b1-4)GlcNAc(b1-3)Gal(b1-4)Glc
# Summary of the method: as §1
# [3] = biological target: GlcNAc(b1-2)[GlcNAc(b1-4)]Man(a1-3)[GlcNAc(b1-4)][GlcNAc(b1-2)Man(a1-6)]Man(b1-4)GlcNAc(b1-4)GlcNAc
# Summary of the method: as §1
# [4] = biological target: GlcNAc(b1-3)Gal(b1-4)GlcNAc(b1-3)Gal(b1-4)GlcNAc(b1-2)Man(a1-3)[GlcNAc(b1-3)Gal(b1-4)GlcNAc(b1-3)Gal(b1-4)GlcNAc(b1-2)Man(a1-6)]Man(b1-4)GlcNAc(b1-4)[Fuc(a1-6)]GlcNAc
# Summary of the method: as §1
# [5] = biological target: GlcNAc(b1-3)Gal(b1-4)GlcNAc(b1-6)[Gal(b1-3)]GalNAc
# Summary of the method: as §1
# [6] = biological target: GlcNAc(b1-3)Gal(b1-4)GlcNAc(b1-6)[GlcNAc(b1-3)]Gal(b1-4)GlcNAc
# Summary of the method: as §1
# [7] = biological target: Man(a1-2)Man(a1-2)Man(a1-3)Man
# Summary of the method: as §1
# [8] = biological target: Man(a1-2)Man(a1-2)Man(a1-6)[Man(a1-3)]Man
# Summary of the method: as §1
# [9] = biological target: Man(a1-2)Man(a1-3)[Man(a1-2)Man(a1-6)]Man(a1-6)[Man(a1-2)Man(a1-2)Man(a1-3)]Man(b1-4)GlcNAc(b1-4)GlcNAc
# Summary of the method: as §1
# [10] = biological target: Man(a1-2)Man(a1-6)[Man(a1-3)]Man(a1-6)[Man(a1-2)Man(a1-2)Man(a1-3)]Man
# Summary of the method: as §1
# [11] = biological target: Man(a1-3)[Man(a1-6)]Man(a1-6)[Man(a1-2)Man(a1-3)]Man(b1-4)GlcNAc(b1-4)GlcNAc
# Summary of the method: as §1
# [12] = biological target: Neu5Ac(a2-3)Gal(b1-3)GlcNAc(b1-3)GalNAc
# Summary of the method: as §1
# [13] = biological target: Neu5Ac(a2-3)Gal(b1-3)[GlcNAc(b1-6)]GalNAc
# Summary of the method: as §1
# [14] = biological target: Neu5Ac(a2-3)Gal(b1-4)GlcNAc(b1-2)Man(a1-3)[Neu5Ac(a2-3)Gal(b1-4)GlcNAc(b1-2)Man(a1-6)]Man(b1-4)GlcNAc(b1-4)[Fuc(a1-6)]GlcNAc
# Summary of the method: as §1
# [15] = biological target: Neu5Ac(a2-3)Gal(b1-4)GlcNAc(b1-2)[Neu5Ac(a2-3)Gal(b1-4)GlcNAc(b1-4)]Man(a1-3)[GlcNAc(b1-4)][Neu5Ac(a2-3)Gal(b1-4)GlcNAc(b1-2)[Neu5Ac(a2-3)Gal(b1-4)GlcNAc(b1-6)]Man(a1-6)]Man(b1-4)GlcNAc(b1-4)GlcNAc
# Summary of the method: as §1
# [16] = biological target: Neu5Ac(a2-3)Gal(b1-4)GlcNAc(b1-3)Gal(b1-4)GlcNAc(b1-3)Gal(b1-4)GlcNAc(b1-2)Man(a1-3)[Neu5Ac(a2-3)Gal(b1-4)GlcNAc(b1-3)Gal(b1-4)GlcNAc(b1-3)Gal(b1-4)GlcNAc(b1-2)Man(a1-6)]GalNAc
# Summary of the method: as §1
# [17] = biological target: Neu5Ac(a2-3)Gal(b1-4)GlcNAc(b1-3)Gal(b1-4)GlcNAc(b1-3)GalNAc
# Summary of the method: as §1
# [18] = biological target: Neu5Ac(a2-3)Gal(b1-4)GlcNAc(b1-3)GalNAc
# Summary of the method: as §1
# [19] = biological target: Neu5Ac(a2-3)Gal(b1-4)[Fuc(a1-3)]GlcNAc
# Summary of the method: as §1
# [20] = biological target: Neu5Ac(a2-3)Gal(b1-4)[Fuc(a1-3)]GlcNAc(b1-3)Gal(b1-4)GlcNAc
# Summary of the method: as §1
# [21] = biological target: Neu5Ac(a2-3)Gal(b1-4)[Fuc(a1-3)]GlcNAc(b1-6)[Gal(b1-3)]GalNAc
# Summary of the method: as §1
# [22] = biological target: Neu5Ac(a2-3)Gal(b1-4)[Fuc(a1-3)]GlcNAc(b1-6)[Neu5Ac(a2-3)Gal(b1-3)]GalNAc
# Summary of the method: as §1
# [23] = biological target: Neu5Ac(a2-3)Gal(b1-4)[Fuc(a1-3)]GlcNAc6S
# Summary of the method: as §1
# [24] = biological target: Neu5Ac(a2-3)[GalNAc(b1-4)]Gal(b1-4)GlcNAc(b1-3)GalNAc
# Summary of the method: as §1
# [25] = biological target: Neu5Ac(a2-6)Gal(b1-4)GlcNAc(b1-2)Man(a1-3)Man(b1-4)GlcNAc(b1-4)GlcNAc
# Summary of the method: as §1
# [26] = biological target: Neu5Ac(a2-6)Gal(b1-4)GlcNAc(b1-2)Man(a1-3)[Gal(b1-4)GlcNAc(b1-2)Man(a1-6)]Man(b1-4)GlcNAc(b1-4)GlcNAc
# Summary of the method: as §1
# [27] = biological target: Neu5Ac(a2-6)Gal(b1-4)GlcNAc(b1-2)Man(a1-3)[GlcNAc(b1-2)Man(a1-6)]Man(b1-4)GlcNAc(b1-4)GlcNAc
# Summary of the method: as §1
# [28] = biological target: Neu5Ac(a2-6)Gal(b1-4)GlcNAc(b1-2)Man(a1-6)[GlcNAc(b1-2)Man(a1-3)]Man(b1-4)GlcNAc(b1-4)GlcNAc
# Summary of the method: as §1
# [29] = biological target: Neu5Ac(a2-6)Gal(b1-4)GlcNAc(b1-3)Gal(b1-4)GlcNAc(b1-3)Gal(b1-4)GlcNAc(b1-2)Man(a1-3)[Neu5Ac(a2-6)Gal(b1-4)GlcNAc(b1-3)Gal(b1-4)GlcNAc(b1-3)Gal(b1-4)GlcNAc(b1-2)Man(a1-6)]GalNAc
# Summary of the method: as §1
# [30] = biological target: Neu5Ac(a2-8)Neu5Ac(a2-3)[GalNAc(b1-4)]Gal(b1-4)Glc
# Summary of the method: as §1
# Neu5Gc(a2-3)Gal(b1-4)Glc = biological target: Neu5Gc(a2-3)Gal(b1-4)Glc
# Summary of the method: as §1
binder,measurement,setting,value
B1,glycan array binding signal (z-score),[1],-0.597
same,glycan array binding signal (z-score),[2],-0.788
same,glycan array binding signal (z-score),[3],-0.558
same,glycan array binding signal (z-score),[4],3.06
same,glycan array binding signal (z-score),[5],-0.776
same,glycan array binding signal (z-score),[6],0.458
same,glycan array binding signal (z-score),[7],0.687
same,glycan array binding signal (z-score),[8],6.66
same,glycan array binding signal (z-score),[9],4.17
same,glycan array binding signal (z-score),[10],3.42
same,glycan array binding signal (z-score),[11],5.03
same,glycan array binding signal (z-score),[12],-0.064
same,glycan array binding signal (z-score),[13],-0.32
same,glycan array binding signal (z-score),[14],-0.173
same,glycan array binding signal (z-score),[15],-0.296
same,glycan array binding signal (z-score),[16],5.66
same,glycan array binding signal (z-score),[17],-0.279
same,glycan array binding signal (z-score),[18],0.374
same,glycan array binding signal (z-score),[19],-0.42
same,glycan array binding signal (z-score),[20],0.65
same,glycan array binding signal (z-score),[21],1.5
same,glycan array binding signal (z-score),[22],-0.33
same,glycan array binding signal (z-score),[23],-0.958
same,glycan array binding signal (z-score),[24],0.22
same,glycan array binding signal (z-score),[25],-0.071
same,glycan array binding signal (z-score),[26],-0.093
same,glycan array binding signal (z-score),[27],-0.252
same,glycan array binding signal (z-score),[28],-0.496
same,glycan array binding signal (z-score),[29],3.79
same,glycan array binding signal (z-score),[30],-0.363
same,glycan array binding signal (z-score),Neu5Gc(a2-3)Gal(b1-4)Glc,0.046
